The results in this text go back to PubChem BioAssay (Tox21).

Results filed as inconclusive are left out. A number with no mark means an inactive call. Active and inactive are the calls of the source. Calls follow the shape of the dose curve; as a rule, active = well fitted curve in the direction sought with a large enough effect in the repeat runs; inconclusive = weak or mixed curves; inactive = no such curve, though single readings can be large; an effect the other way counts as inactive or inconclusive.

Test [1] in a line: qHTS assay to identify small molecule antagonists of the retinoid acid receptor (RAR) signaling pathway - cell viability counter screen (AID 1159551). Also: nearly all actives have a fitted effect of over 35% in size. The conditions noted are these: C3RL4 cells viability, ATP luminescence (CellTiter-Glo), 6 h; series mostly up to 92.4 µM. In a few lines: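 Seed C3RL4 cells; next day add compound, then retinol to 1 uM final; incubate 6 h at 37 C; add CellTiter-Glo; read luminescence after 30 min at RT.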
In general terms: Quantitative high-throughput screening tests each substance at several concentrations.

The nature of test [2]: qHTS assay to identify small molecule antagonists of the retinoic acid receptor (RAR) signaling pathway (AID 1159552; also: nearly all actives have a fitted effect of over 50% in size; also: potency is read from the fitted curve at half-maximal effect). As to conditions: C3RL4 RARE luciferase reporter, retinol-stimulated, 6 h; series mostly up to 92.4 µM. In a few lines: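 Antagonism of retinol-induced RARE reporter activity was measured in C3RL4 cells. Exposure to compounds and 1 uM final retinol lasted 6 hr at 37 C, with luminescence as endpoint.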

Test [3] can be described thus: qHTS assay to identify small molecule agonists of the retinoic acid receptor (RAR) signaling pathway (AID 1159553). Also: potency is read from the fitted curve at half-maximal effect. The conditions noted are these: C3RL4 RARE luciferase reporter, agonist, 6 h; series mostly up to 73.3 µM. In a few lines: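 Activation of retinol signaling was monitored via a RARE luciferase reporter in C3RL4 cells. After 6 hr compound treatment at 37 C, detection reagent was added for 30 min at room temperature before luminescence reading.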

Test [4] in a line: qHTS assay to identify small molecule antagonists of the estrogen related receptor (ERR) signaling pathway from Tox21 library - cell viability counter screen (AID 1224834). Also: nearly all actives have a fitted effect of over 30% in size. Also: potency is read from the fitted curve at half-maximal effect. As to conditions: ERR reporter cells viability, CellTiter-Fluor, 17.5 h; series mostly up to 92.4 µM. In a few lines: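 CellTiter-Fluor fluorescence measured; ERR cells; 17.5 h compound incubation at 37 C; 30 min reagent step.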

Test [5] in a line: qHTS assay to identify small molecule agonists of the RXR signaling pathway - cell viability counter screen (AID 1159529). Also: nearly all actives have a fitted effect of over 50% in size. Also: potency is read from the fitted curve at half-maximal effect.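 As to activity change, negative = cytotoxicity: HEK 293T cells carrying an RXR-alpha UAS beta-lactamase reporter.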 The conditions noted are these: RXR-alpha-bla HEK293T viability, CellTiter-Glo, 16 h; series mostly up to 76.8 µM. In a few lines: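 Counter screen: CellTiter-Glo luminescence. Cells: RXR-alpha-UAS-bla HEK 293T. Medium: 2% charcoal-stripped FBS. Treatment: 16 h, 37 C. Reagent incubation: 30 min, RT.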

The nature of test [6]: qHTS assay to identify small molecule agonists of the estrogen related receptor (ERR) signaling pathway (AID 1224820). The conditions noted are these: ERR reporter cell line, luciferase agonist mode; series mostly up to 46.1 µM. In a few lines: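 ERR reporter cell line (from NTP), 2,000 cells/well, incubated 6 h before compound addition, then 18 h at 37 C. Luminescence measured 30 min after One-Glo reagent at room temperature.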

A short description of test [7]: qHTS assay to identify small molecule antagonists of the estrogen related receptor signaling pathway with the pleiotropic PPARgamma coactivator (PGC) cell viability counter screen (AID 1224822;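 also: viability read after 17.5 h compound exposure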). As to conditions: ERR/PGC reporter cell line viability counter screen; series mostly up to 46.1 µM. In a few lines:
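Compounds in DMSO, with positive and negative controls, were applied to PGC/ERR cells (2,000/well) and left 17.5 h at 37 C before CellTiter-Fluor detection.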
% is scaled to controls: 0 for no effect and ±100 for the full control effect.

Turning to `N#Cc1cc2ccccc2c2ccccc12`, the Potency result in test [1], in test [2], in test [3] and in test [4] was “inactive” throughout.
As to `Cc1ccc(C(N)=O)cc1N`, the Potency entry in test [5] and in test [4] was “inactive” each time.
`C=CC(=O)OCC(C)OCC(C)OCC(C)OC(=O)C=C` (centres undefined): the Potency entry in test [5] was “inactive”. Also, the Potency in test [2] and in test [4] was 61.1 µM (active) throughout.
Regarding `CCc1nn(C2CCCCC2)c2cc(C3(C#N)CCC(C(=O)O)CC3)ccc12` (centres undefined), the Potency result in test [5] and in test [3] was “inactive” in each case. For the same compound, the Potency in test [4] is 48.6 µM (active).
In the case of `CN(C)CCCOc1nn(Cc2ccccc2)c2ccccc12`, the Potency result in test [1] is “inactive”.
With `COc1ccc([C@@H]2Sc3ccccc3N(CCN(C)C)C(=O)[C@@H]2OC(C)=O)cc1`, the Potency result in test [1], in test [2] and in test [3] was “inactive” each time. Also, the compound was called inactive in test [6] and in test [7].
Regarding `O=C(CC(=O)c1ccccc1)c1ccccc1`, in test [1], the Potency result was “inactive”.
Turning to `CC(=O)[C@@]1(O)CC[C@H]2[C@@H]3C[C@H](C)C4=CC(=O)CC[C@]4(C)[C@H]3CC[C@@]21C`, the Potency result in test [5] and in test [4] was “inactive” each time.
Regarding `Cc1cc(O)ccc1N`, the Potency is 34.9 µM (active) in test [5] and 15.4 µM (active) in test [4]. In test [2], the Potency entry is “inactive”.
On to `CC1(C)CCC(C)(C)c2cc(NC(=O)c3ccc(C(=O)O)cc3)ccc21`, for which the Potency entry in test [5] and in test [4] was “inactive” in each case.
As to `Cc1cccc(Oc2ccccc2)c1`, the Potency entry in test [1] was “inactive”.
Regarding `N#CCc1cccc(C(F)(F)F)c1`, the Potency entry in test [1], in test [2], in test [3] and in test [4] was “inactive” throughout.
Take `CCCCCCCC/C=C\CCCCCCCC(N)=O`: the Potency result in test [5], in test [3] and in test [4] was “inactive” in each case.
On to `C[C@H](CCC(=O)O)[C@H]1CC[C@H]2[C@@H]3[C@H](O)C[C@@H]4C[C@H](O)CC[C@]4(C)[C@H]3CC[C@]12C`, for which the Potency result in test [1], in test [2] and in test [3] was “inactive” in each case.
Turning to `CC(C)(C)c1cc(CO)cc(C(C)(C)C)c1O`, the Potency entry in test [1], in test [2] and in test [3] was “inactive” each time.
`CCCC(C)C`: the Potency result in test [1] and in test [2] was “inactive” throughout.
Consider `O=[N+]([O-])c1cc[n+]([O-])cc1`, for which the Potency result in test [5], in test [2] and in test [4] was “inactive” each time.
Regarding `Oc1ccc(Sc2ccc(O)cc2)cc1`, the Potency entry in test [1] and in test [2] was “inactive” each time.
As for `S=C(S)NCCNC(=S)S`, the Potency entry in test [5] and in test [4] was “inactive” in each case.
Consider `c1ccc(CNCc2ccccc2)cc1`, for which the Potency result in test [1], in test [2], in test [3] and in test [4] was “inactive” throughout.
Take `CCN(CC)CCNC(C(=O)OCCC(C)C)c1ccccc1` (centres undefined): the Potency entry in test [1] is “inactive”.
For `CN(C)CC[C@@H](c1ccc(Br)cc1)c1ccccn1`, the Potency result in test [1], in test [2], in test [3] and in test [4] was “inactive” each time. The result in test [7] was inactive.
Turning to `COc1ccc(OC)c(OC)c1`, the Potency result in test [5] and in test [4] was “inactive” in each case.
In the case of `CCCCCOC(=O)c1ccc(O)cc1`, the Potency result in test [1] and in test [2] was “inactive” in each case. Further, the Potency in test [3] was 1.23 µM (active).
As to `COc1cc(C(C)(C)C)c(O)c(C(C)(C)C)c1`, the Potency result in test [5] and in test [4] was “inactive” throughout.
With `Oc1ccc(Cc2ccccc2)cc1`, the Potency result in test [1] and in test [2] was “inactive” each time.
With `CCCCOc1ccc(CC(=O)NO)cc1`, the Potency entry in test [1] and in test [2] was “inactive” each time. The Potency was 29.8 µM (active) in test [3] and 18.8 µM (active) in test [4].
For `CC/C(=C\C(=N/O)C(N)=O)C(C)[N+](=O)[O-]` (centres undefined), the Potency result in test [5], in test [2] and in test [4] was “inactive” throughout.
Turning to `Cc1cc(C)c(S(=O)(=O)O)cc1N=Nc1cc(S(=O)(=O)O)c2ccccc2c1O`, the Potency result in test [5] is “inactive”. Moreover, in test [4], the Potency is 54.5 µM (active).
With `CC(=O)/C(C)=C/C1C(C)=CCCC1(C)C` (centres undefined), the Potency entry in test [1], in test [2], in test [3] and in test [4] was “inactive” each time.
`CCOC(=O)C1=NN(c2ccccc2)C(=O)C1`: the Potency entry in test [1], in test [2], in test [3] and in test [4] was “inactive” throughout.
On to `CC(C)=CCCC(C)CC=O` (centres undefined), for which the Potency result in test [5] and in test [4] was “inactive” each time.
Regarding `O=C(O)[C@@H]1[C@H]2C[C@H]3c4[nH]c5ccccc5c4CCN3C[C@@H]2CC[C@@H]1O`, the Potency result in test [5], in test [3] and in test [4] was “inactive” each time.
In the case of `Cc1cc(CC(=O)O)c(C)n1-c1ccc(Cl)cc1`, the Potency result in test [1], in test [2] and in test [3] was “inactive” in each case.
Take `CC(=O)N(CC(=O)N(C)C)c1ccccc1`: the Potency result in test [5] and in test [4] was “inactive” throughout.
As to `CCOC(=O)[C@H](CCc1ccccc1)N[C@H]1CCc2ccccc2N(CC(=O)O)C1=O`, the Potency entry in test [1] is “inactive”. Besides, the Potency was 29.8 µM (active) in test [2] and 26.6 µM (active) in test [4].
As to `C1=Cc2ccccc2C1`, the Potency result in test [1], in test [2], in test [3] and in test [4] was “inactive” in each case.
In the case of `CCCCCC/C=C/C=O`, the Potency entry in test [1], in test [2], in test [3] and in test [4] was “inactive” in each case.
Regarding `CC(C)(C)C(=O)OCOP(=O)(COCCn1cnc2c(N)ncnc21)OCOC(=O)C(C)(C)C`, the Potency entry in test [1] and in test [4] was “inactive” throughout. Also, in test [2], the Potency is 3.76 µM (active).
For `Cc1cccc(OCCOc2cccc(C)c2)c1`, the Potency entry in test [1], in test [2] and in test [4] was “inactive” in each case.
With `CCOC(=O)C1=C(C)NC(C)=C(C(=O)OC)C1c1cccc([N+](=O)[O-])c1` (centres undefined), the Potency entry in test [1] and in test [2] was “inactive” throughout. For the same compound, in test [7], the outcome was inactive.
Turning to `NC[C@H]1O[C@H](O[C@H]2[C@H](O)[C@@H](O[C@H]3O[C@H](CO)[C@@H](O)[C@H](N)[C@H]3O)[C@H](N)C[C@@H]2N)[C@H](O)[C@@H](O)[C@@H]1O`, the activity change, negative = cytotoxicity in test [1] is -0.107% [at 8.39 µM]. Besides, in test [2], the activity, negative = inhibition was 7.6% [at 8.39 µM]. Besides, in test [4], the viability change, negative = cytotoxic is -5.48% [at 8.39 µM].
For the compound `O=C(Cl)c1ccc([N+](=O)[O-])cc1`, the Potency entry in test [1], in test [2], in test [3] and in test [4] was “inactive” throughout.
For `NCCCOCCOCCOCCCN`, the Potency result in test [1], in test [2], in test [3] and in test [4] was “inactive” in each case.
For the compound `CC(C)(C)c1ccc(OCC2CO2)cc1` (centres undefined), the Potency entry in test [1], in test [2] and in test [4] was “inactive” in each case.
Take `C[C@@H](C1=C(CCN(C)C)Cc2ccccc21)c1ccccn1`: the Potency entry in test [1], in test [2], in test [3] and in test [4] was “inactive” throughout.
On to `Cl/C(=C\n1cncn1)c1ccc(Cl)cc1Cl`, for which the Potency result in test [1], in test [2], in test [3] and in test [4] was “inactive” throughout.
As for `O=C(O)Cn1c(C(=O)Nc2nc(-c3ccccc3Cl)cs2)cc2ccccc21`, the Potency result in test [1], in test [2], in test [3] and in test [4] was “inactive” throughout.
On to `O=c1c2ccccc2nnn1CCl`, for which the Potency result in test [1], in test [2] and in test [4] was “inactive” throughout.
